Screens as filed in PubChem BioAssay.
NLRP3 yeast inh – blocks the NALP3 inflammasome reconstituted in yeast; Yeast reconstituted NLRP3/ASC/caspase-1, beta-gal luminescence, 24 h; 330,000 compounds, 0.39% hits; inhibition, % at 10 µM;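 active = inhibition of 50% or more; inactive = inhibition below 50%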
tim10-1 inh – tim10-1 yeast growth inhibition; S. cerevisiae tim10-1 ts strain growth, BacTiter-Glo, 24 h; inhibition, % at 20 µM; 330,000 compounds, 2.2% hits; AID 463190;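 active = inhibition of at least 40%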;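 note: mutant grown at 25 °C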
TIM10 inh – growth inhibitors of TIM10 yeast strain; S. cerevisiae TIM10 strain growth, BacTiter-Glo luminescence, 24 h; inhibition, % at 10 µM; 330,000 compounds, 1.4% hits;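 active = inhibition of 40% or more at the single tested concentration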;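 note: wild-type TIM10 isogenic control strain grown at permissive 25 °C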
NALP1 inh – NALP1 inhibition | S. cerevisiae NALP1/ASC/caspase-1 growth, X-gal OD620, 72 h | inhibition, % at 10 µM | 280,000 compounds, 0.61% hits | AID 2071; in the data active = inhibition mostly above about 24%, no sharp cut-off; inactive = mostly below about 32%
tim23-1 inh – tim23-1 yeast growth inhibition. S. cerevisiae tim23-1 growth, BacTiter-Glo luminescence, 24 h. inhibition, % at 20 µM. 330,000 compounds, 1.3% hits;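 active = growth inhibition of the mutant yeast at or above 50%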;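 note: temperature-sensitive mutant grown at 25 °C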
tim23-1 confirm – tim23-1 yeast growth inhibition, confirmed; shares compounds with tim23-1 inh; S. cerevisiae tim23-1 growth, BacTiter-Glo luminescence, 24 h; inhibition, % at 20 µM; 4,400 compounds, 83% hits;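 active = inhibition above about 39% in either of two replicate wells at 20 µM, limit read from the data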;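 note: temperature-sensitive tim23-1 mutant grown at 25 °C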
Hits are given with their value; . = inactive; / = no result shown. Shown are actives, neighbours in structure and some others; about 4% of the full set was active somewhere.

SMILES | NLRP3 yeast inh | tim10-1 inh | TIM10 inh | NALP1 inh | tim23-1 inh | tim23-1 confirm
CCOc1ccc(S(=O)(=O)N2CCN(C(=O)CCOc3ccccc3C)CC2)cc1 | . | . | . | / | . | /
CCOC(=O)C1=C(N)Oc2cc(O)ccc2C1c1ccc(F)cc1F (stereo not drawn) | . | . | . | . | 56 | 59
O=C(C=C=Nc1ccccc1)C(=O)N=C=Cc1ccccc1 | . | . | . | . | . | /
CC1CCCN(S(=O)(=O)c2ccc3[nH]c4c(c3c2)CCCC4)C1 (stereo not drawn) | . | . | . | . | 55.9 | 56.4
COc1ccc2sc(N(CCCN(C)C)C(=O)c3ccc(S(=O)(=O)N4CCc5ccccc5C4)cc3)nc2c1 | . | . | . | / | . | /
O=C(/C=C/c1c[nH]c2ccccc12)c1cccc2ccccc12 | . | . | . | . | 54.0 | 61.8
Nc1ccc(C(=O)Nc2nc3ccccc3s2)cc1 | . | . | . | . | 50.6 | 44.3
CCC(C)Sc1cccc(-c2nc3cnccn3c2NC2CCCCC2)c1 (stereo not drawn) | . | . | . | / | . | 41
Cc1ccc(OCC(=O)N2CCCC(CO)(CCOc3ccccc3)C2)cc1 (stereo not drawn) | . | . | . | . | . | /
Cc1nc2ccc(NC(=O)c3cccs3)cc2c(=O)n1Cc1ccc(Cl)cc1 | . | . | . | . | 62.4 | 45.9
CC1CCN(S(=O)(=O)c2ccc(NC(=O)c3ccccc3F)cc2)CC1 | . | . | . | . | 51.9 | 45.0
O=C(CSc1nc(=O)n(CCCN2CCOCC2)c2c1CCCC2)Nc1cccc(Cl)c1 | . | . | . | / | . | /
CCN1C(=O)S/C(=C/c2ccsc2)C1=O | . | . | . | . | . | /
C(=N\Nc1nc2ccccc2s1)/c1ccccn1 | . | . | . | . | 58.2 | 61.3
N/C(=N\OC(=O)c1ccccc1)c1ccncc1 | . | . | . | . | . | /
O=C1/C(=C/c2ccccc2Cl)SC(=S)N1CCCC(=O)N(CCO)c1ccccc1 | . | . | . | . | 56.3 | 48.0
COc1ccc(/C=C2/CCc3ccccc3C2=O)cc1CN1CCOCC1 | . | . | . | . | . | /
Cc1ccc(-c2nc3ccc(Cl)cc3c(=O)n2O)cc1 | . | . | . | . | 63 | 55
C/C(=N\OC(=O)c1ccc(F)cc1)c1ccc(F)c(F)c1 | . | . | . | / | . | /
COc1ccc(/C=N/NC(=O)c2cccs2)c2ccccc12 | . | . | . | / | 56 | 51
O=C1C=C(c2ccc3[nH]ccc3c2)C[C@@H](c2ccc(Cl)cc2)C1 | . | . | . | / | 52 | 46
CC1CCc2c(c3ccccc3n2C(=O)CCl)C1 (stereo not drawn) | . | . | . | . | 69 | 56
COc1ccc(C(=O)c2sc(Nc3ccccc3F)nc2N)cc1 | . | . | . | . | 50 | 54
O=C(NCc1cccnc1)Nc1ccccc1C(F)(F)F | . | . | . | . | . | /
Clc1ccc2nc(-c3ccccc3)cn2c1 | . | . | . | . | 52 | .
SMILES | NLRP3 yeast inh | tim10-1 inh | TIM10 inh | NALP1 inh | tim23-1 inh | tim23-1 confirm
COc1ccc(COn2c(=O)c(C)[n+]([O-])c3ccccc32)cc1OC | . | . | . | . | 89.3 | .
Cc1cc(C)c(NC(=O)CS(=O)CC(=O)N2CCN(c3cccc(C)c3C)CC2)c(C)c1 (stereo not drawn) | . | . | . | . | 89.5 | .
CCN(CC)c1ccc(C(=O)Nn2cnc3ccccc3c2=O)cc1 | . | . | . | . | . | /
CCOC(=O)n1c(=O)n(Cc2ccc(Cl)cc2Cl)c2ccccc21 | . | . | . | . | . | /
NC(=O)N/N=C/c1coc2ccc3ccccc3c2c1=O | . | . | . | . | . | /
Cc1cc(=O)oc2cc(OCC(=O)OCC(=O)N3CCC(C)CC3)ccc12 | . | . | . | . | . | /
COc1c(C(=O)NC(=S)Nc2nnn(C)n2)cc2ccccc2c1Br | . | . | . | . | . | /
O=C(Nc1ccc2c(c1)oc1ccccc12)c1ccc(Br)o1 | . | . | . | . | 52 | .
Cc1cccc(OCCn2c(=S)[nH]c3ccccc32)c1 | . | . | . | . | . | /
Cc1ccc(S(=O)(=O)CCC(=O)N(Cc2nnc(-c3ccc(Cl)cc3)o2)C2CC2)cc1 | . | . | . | / | . | /
Cn1c(N)c(-c2ccccc2)c2ccc([N+](=O)[O-])cc2c1=O | . | . | . | . | . | /
O=C1OC(c2ccccc2)=N/C1=C\C=C\c1ccco1 | . | . | . | . | 82 | 81
